# Assay results as given in PubChem BioAssay (NCATS).
# Values joined by “and” are separate entries in the source; they are usually repeats but may differ in a detail not shown here. Equal entries are not always repeated. Records with an inconclusive call do not appear. Active and inactive are the calls of the source. Unless noted, calls follow the shape of the dose curve; as a rule, active = well fitted curve in the direction sought with a large enough effect; inconclusive = small, poorly fitted or top-dose-only effect, or another doubt; inactive = no such curve, though single readings can be large; an effect the other way counts as inactive or inconclusive.
# Columns and labels:
# [1] = qHTS Assay for Lipid Storage Modulators (AID 1519; calls by dose curve; as to activity change, negative = inhibition: % is scaled to controls: 0 for no effect and ±100 for the full control effect); settings: Drosophila S3 cells, BODIPY lipid droplet/cell ratio, laser cytometry, cells loaded with oleic acid
# Outline: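 Cells seeded at 5,000 per well were treated with compounds over a concentration series and loaded with oleic acid (400 uM, as added). Lipid droplet fluorescence (488 nm excitation, 500-530 nm channel) was read by laser-scanning cytometry and normalized to 20 uM Triacsin C.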
# [2] = biological target: DNA repair nuclease/redox regulator APEX1 (Homo sapiens) (UniProt P27695); experiment: qHTS Validation Assay for Inhibitors of the Human Apurinic/apyrimidinic Endonuclease 1 (APE1) (AID 1705; also: potency is read from the fitted curve at half-maximal effect;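 as to activity change, negative = inhibition: TAMRA fluorescence gain over two minutes as APE1 cuts a quenched THF abasic duplex; % is scaled to controls: 0 for no effect and ±100 for the full control effect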); settings: purified APE1 endonuclease activity, fluorescence, titration; series mostly up to 57.1 µM
# Sequence of DNA repair nuclease/redox regulator APEX1 (Homo sapiens) (P27695 whole entry, looked up): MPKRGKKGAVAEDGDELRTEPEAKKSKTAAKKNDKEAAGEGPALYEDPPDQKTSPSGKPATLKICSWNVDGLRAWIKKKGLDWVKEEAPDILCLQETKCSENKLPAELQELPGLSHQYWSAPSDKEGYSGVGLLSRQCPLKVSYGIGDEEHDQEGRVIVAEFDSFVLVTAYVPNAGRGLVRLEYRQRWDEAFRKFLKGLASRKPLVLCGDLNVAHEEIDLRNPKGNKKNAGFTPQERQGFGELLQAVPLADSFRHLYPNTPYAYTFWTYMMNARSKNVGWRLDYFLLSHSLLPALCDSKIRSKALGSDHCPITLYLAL
# Outline: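 Endonuclease activity of human APE1 is followed as dequenching when the enzyme incises a tetrahydrofuran abasic site in a short duplex labelled 5'-TAMRA/3'-BHQ-2 (50 nM final), after 15 min enzyme–compound preincubation at room temperature.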
# [3] = Counterscreen for APE1 Inhibitors: Fluorescent Dye Displacement Validation Assay (AID 1707); settings: fluorescent dye displacement from DNA; series mostly up to 57.1 µM; also: potency is read from the fitted curve at half-maximal effect;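 as to activity change, negative = inhibition: plate controls were ThO with dsDNA and no compound for no effect and ThO without dsDNA for full effect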
# Outline: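 Endpoint fluorescence read at 480 nm excitation / 540 nm emission; DNA-binding compounds lower signal by displacing 250 nM Thiazole Orange from 50 nM dsDNA containing a tetrahydrofuran abasic site, Tris-HCl pH7.5 buffer with NaCl and MgCl2.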
# [4] = biological target: Endonuclease 4 (Escherichia coli (strain K12)) (UniProt P0A6C1); experiment: Counterscreen for APE1 Inhibitors: qHTS Validation Assay for Inhibitors of Endonuclease IV (AID 1708); also: % is scaled to controls: 0 for no effect and ±100 for the full control effect; settings: E. coli endonuclease IV, DNA cleavage fluorescence; series mostly up to 57.1 µM
# Outline: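 Incision of a double-stranded 50 nM TAMRA/BHQ-2 abasic substrate was followed kinetically (525/598 nm, reads every 60 s) after 15 min enzyme–compound preincubation with 2 nM EndoIV in pH 7.5 Tris buffer with MgCl2, DTT and Tween-20; concentration-response format.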
# [5] = qHTS for differential inhibitors of proliferation of Plasmodium falciparum line GB4 (AID 1816); settings: Potency: Plasmodium falciparum GB4 proliferation inhibition; series mostly up to 28.7 µM;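 also: potency is read from the fitted curve at half-maximal effect; parasite growth measured after 72 h incubation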
# [6] = qHTS for differential inhibitors of proliferation of Plasmodium falciparum line 3D7 (AID 1876); also: potency is read from the fitted curve at half-maximal effect; settings: P. falciparum 3D7 proliferation inhibition; series mostly up to 28.7 µM
# [7] = biological target: ATP-dependent DNA helicase Q1 (Homo sapiens) (UniProt P46063); experiment: qHTS Validation Assay for Inhibitors of RecQ-Like Dna Helicase 1 (RECQ1) (AID 2353); settings: recombinant RECQ1 helicase DNA unwinding assay; series mostly up to 25.6 µM; also: potency is read from the fitted curve at half-maximal effect;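 as to activity change, negative = inhibition: plate controls were DMSO vehicle for no effect and enzyme-free control for full effect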
# Sequence of ATP-dependent DNA helicase Q1 (Homo sapiens) (P46063 whole entry, looked up): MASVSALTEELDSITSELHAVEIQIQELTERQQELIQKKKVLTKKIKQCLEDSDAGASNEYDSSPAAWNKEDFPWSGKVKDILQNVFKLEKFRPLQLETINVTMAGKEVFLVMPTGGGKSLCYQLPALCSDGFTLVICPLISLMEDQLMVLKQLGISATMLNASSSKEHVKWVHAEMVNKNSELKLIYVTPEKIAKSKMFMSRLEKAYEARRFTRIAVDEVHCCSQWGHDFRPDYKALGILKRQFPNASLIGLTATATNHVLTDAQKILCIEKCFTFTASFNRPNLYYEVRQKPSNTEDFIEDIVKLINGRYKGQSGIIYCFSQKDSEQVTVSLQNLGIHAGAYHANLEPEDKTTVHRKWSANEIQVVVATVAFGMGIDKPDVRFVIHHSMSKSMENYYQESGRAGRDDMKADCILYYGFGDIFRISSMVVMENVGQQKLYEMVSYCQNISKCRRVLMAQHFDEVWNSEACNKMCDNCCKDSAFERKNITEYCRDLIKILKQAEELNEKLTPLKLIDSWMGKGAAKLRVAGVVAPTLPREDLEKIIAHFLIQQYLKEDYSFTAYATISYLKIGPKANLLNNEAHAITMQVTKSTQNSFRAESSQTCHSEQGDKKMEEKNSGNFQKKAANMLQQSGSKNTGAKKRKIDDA
# Outline: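 RECQ1T1 50 nM; forked duplex (20 bp + 30-nt ss tails) 200 nM, ATP 2 mM final; pH 8.0, 2 mM MgCl2, 2.5 ug/ml poly(dI-dC); 15 min compound preincubation; discontinuous kinetic read over 2 h at RT.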
# [8] = biological target: RecQ-like DNA helicase BLM (Homo sapiens) (UniProt P54132); experiment: qHTS Validation Assay for Inhibitors of Bloom's syndrome helicase (BLM) (AID 2364); settings: BLM helicase DNA unwinding, fluorescence, in vitro; series mostly up to 57.1 µM; also: potency is read from the fitted curve at half-maximal effect;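 as to activity change, negative = inhibition: plate controls were DMSO vehicle for no effect and enzyme-free control for full effect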
# Sequence of RecQ-like DNA helicase BLM (Homo sapiens) (P54132 whole entry, looked up): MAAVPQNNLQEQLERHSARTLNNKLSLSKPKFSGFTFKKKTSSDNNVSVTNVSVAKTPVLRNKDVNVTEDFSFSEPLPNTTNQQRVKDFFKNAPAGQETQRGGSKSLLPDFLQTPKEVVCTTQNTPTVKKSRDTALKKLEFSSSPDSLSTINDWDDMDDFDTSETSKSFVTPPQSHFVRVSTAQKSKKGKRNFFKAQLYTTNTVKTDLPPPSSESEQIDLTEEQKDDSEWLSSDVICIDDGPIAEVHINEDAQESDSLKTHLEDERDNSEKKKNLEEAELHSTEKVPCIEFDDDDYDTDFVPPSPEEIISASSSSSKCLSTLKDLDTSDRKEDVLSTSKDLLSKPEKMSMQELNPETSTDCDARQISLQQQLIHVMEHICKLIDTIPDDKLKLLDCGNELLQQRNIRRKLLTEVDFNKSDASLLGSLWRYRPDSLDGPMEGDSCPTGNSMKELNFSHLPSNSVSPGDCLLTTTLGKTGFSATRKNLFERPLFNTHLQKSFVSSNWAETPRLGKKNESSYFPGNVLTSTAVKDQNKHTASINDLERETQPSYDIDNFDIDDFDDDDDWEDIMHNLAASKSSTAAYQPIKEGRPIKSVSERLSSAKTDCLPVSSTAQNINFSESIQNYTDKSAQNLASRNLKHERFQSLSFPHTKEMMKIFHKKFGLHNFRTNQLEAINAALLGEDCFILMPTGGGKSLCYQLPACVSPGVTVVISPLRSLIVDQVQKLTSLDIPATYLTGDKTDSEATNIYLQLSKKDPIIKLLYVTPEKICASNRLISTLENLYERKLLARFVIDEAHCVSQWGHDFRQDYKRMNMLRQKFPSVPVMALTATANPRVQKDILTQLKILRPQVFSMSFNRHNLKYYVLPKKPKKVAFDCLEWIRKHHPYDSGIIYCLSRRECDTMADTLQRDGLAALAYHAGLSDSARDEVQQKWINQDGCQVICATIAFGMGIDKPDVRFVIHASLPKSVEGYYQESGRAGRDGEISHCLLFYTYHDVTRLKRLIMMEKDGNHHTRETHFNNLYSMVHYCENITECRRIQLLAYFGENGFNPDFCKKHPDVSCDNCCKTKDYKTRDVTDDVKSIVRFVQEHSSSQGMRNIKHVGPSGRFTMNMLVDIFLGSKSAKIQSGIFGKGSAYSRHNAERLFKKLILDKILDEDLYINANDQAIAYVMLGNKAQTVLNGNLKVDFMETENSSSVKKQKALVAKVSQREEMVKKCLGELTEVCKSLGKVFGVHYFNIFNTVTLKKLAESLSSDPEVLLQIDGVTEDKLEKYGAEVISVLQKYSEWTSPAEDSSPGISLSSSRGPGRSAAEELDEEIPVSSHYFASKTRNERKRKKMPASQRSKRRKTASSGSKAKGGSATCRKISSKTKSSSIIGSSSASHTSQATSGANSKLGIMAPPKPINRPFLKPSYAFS
# Outline: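 Forked 20-bp duplex substrate (200 nM, TAMRA/BHQ-2) plus 2 mM ATP added after 15 min compound preincubation with 50 nM enzyme, pH 8.0, poly(dI-dC) 2.5 ug/ml. Strand separation followed by fluorescence (525/598 nm) over 2 h, normalized to enzyme-free and DMSO controls.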
# [9] = High Content Imaging Cell-Based qHTS for Inhibitors of the mTORC1 Signaling Pathway in MEF (Tsc2-/-, p53-/-) Cells (AID 2666); settings: series mostly up to 38.3 µM;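 also: percent of cells scored positive for phospho-rpS6 Ser235/236 immunostaining by imaging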; also: potency is read from the fitted curve at half-maximal effect
# Outline: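 Tsc2-/-, p53-/- MEFs (empty-vector stable) grown in DMEM + 10% FBS were exposed to compounds for 24 hrs at 37 degree Celsius, fixed, and stained with Alexa-488 anti-phospho-rpS6 Ser235/236 plus Hoechst. Imaging gave the percentage of positive cells per well.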
# [10] = High Content Imaging Cell-Based qHTS for Inhibitors of the mTORC1 Signaling Pathway in MEF Cells (AID 2667); settings: series mostly up to 38.3 µM;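 also: Tsc2-/- p53-/- MEFs stably re-expressing wild-type Tsc2 exposed 24 h; plate controls were DMSO wells for no effect and rapamycin control wells for full effect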
# Outline: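 Tsc2-/-, p53-/- MEFs stably re-expressing WT Tsc2, grown in DMEM + 10% FBS, were treated with compounds for 24 hrs at 37 degree Celsius, fixed, and stained with Alexa-488 phospho-rpS6 Ser235/236 antibody plus Hoechst; results given as % positive cells.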
# [11] = qHTS for differential inhibitors of proliferation of Plasmodium falciparum line Dd2 (AID 1882); settings: Potency: Plasmodium falciparum Dd2 proliferation inhibition; series mostly up to 28.7 µM; also: potency is read from the fitted curve at half-maximal effect; nearly all actives have a fitted effect of over 65% in size
# Outline: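 SYBR Green DNA fluorescence (ex 485, em 535 nm) after overnight lysis quantifies parasite growth; compound exposure lasted 72 h at 37 C on infected red cells at 2.5% hematocrit, 0.3% parasitemia (final). Artemisinin 0.29 uM and vehicle wells define normalization.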
# [12] = qHTS for differential inhibitors of proliferation of Plasmodium falciparum line W2 (AID 1883); settings: Potency: Plasmodium falciparum W2 proliferation inhibition; series mostly up to 28.7 µM;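 also: potency is read from the fitted curve at half-maximal effect; parasites grown with compound for 72 h before lysis and staining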
# [13] = biological target: Ferritin light chain (Equus caballus) (UniProt P02791); experiment: qHTS Validation Assay for Identification of Novel General Anesthetics (AID 2323); settings: horse apoferritin, anesthetic-site fluorescent probe displacement; series mostly up to 76.9 µM; also: % is scaled to controls: 0 for no effect and ±100 for the full control effect
# Sequence of Ferritin light chain (Equus caballus) (P02791 2-175 limits assumed): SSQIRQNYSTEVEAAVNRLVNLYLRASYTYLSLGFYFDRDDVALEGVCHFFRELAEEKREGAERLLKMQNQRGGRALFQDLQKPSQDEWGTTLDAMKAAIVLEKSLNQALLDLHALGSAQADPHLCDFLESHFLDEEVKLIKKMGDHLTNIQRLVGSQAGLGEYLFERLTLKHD
# Outline: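 Apoferritin from horse spleen (10 uM) was mixed with 1-aminoanthracene at 50% saturation in PBS, then compounds were added. After 10 min at room temperature, fluorescence was read (ex 380 nm, em 535 nm) and normalized to free-probe and complex controls.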
# [14] = Cytometric Cell-Based qHTS for Inhibitors of the mTORC1 Signaling Pathway in MEF (Tsc2-/-, p53-/-) Cells (AID 2660); settings: mTORC1 pathway cytometry; series mostly up to 38.3 µM;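 also: Tsc2 and p53 null MEFs carrying empty vector with compound for 24 h; percent of cells above a phospho-rpS6 to PI ratio cutoff in each well; plate controls were DMSO for no effect and rapamycin for full effect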
# Outline: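 Cells are plated, treated with compound for 24 hrs at 37 degree Celsius, then fixed, blocked and immunostained for phospho-rpS6 Ser235/236. Propidium iodide counterstain follows. Per-well % positive cells is derived from the PI-normalized phospho-S6 signal.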
# [15] = measured here: cell count channel max response
# [16] = measured here: lipid channel max response
structure (smiles),measurement,setting,value
CCN(CC)C(=S)SSC(=S)N(CC)CC,"activity change, negative = inhibition",[1]; at 25.7 µM (top of the series),-3.33% (inactive)
same,max response,[1]; [15],-15.7%
same,max response,[1]; [16],-17%
same,Potency,[2],inactive
same,Potency,[3],inactive
same,outcome,[4],inactive
same,Potency,[5],5.01 µM (active)
same,Potency,[6],2.82 µM (active)
same,Potency,[7],inactive
same,Potency,[8],inactive
same,Potency,[9],1.85 µM (active)
same,Potency,[10],inactive
CCCCc1ccc2nc(NC(=O)OC)[nH]c2c1,"activity change, negative = inhibition",[1]; at 25.7 µM (top of the series),1.84% (inactive)
same,max response,[1]; [15],-4.18%
same,max response,[1]; [16],-2.48%
O=C(NC(Cc1cc(=O)[nH]c2ccccc12)C(=O)O)c1ccc(Cl)cc1 (stereo unspecified),"activity change, negative = inhibition",[1]; at 57.5 µM (top of the series),11.1% (inactive)
same,max response,[1]; [15],17.3%
same,max response,[1]; [16],35%
O=c1c(O)c(-c2cc(O)c(O)c(O)c2)oc2cc(O)cc(O)c12,"activity change, negative = inhibition",[1]; at 25.7 µM (top of the series),2.34% (inactive)
same,"activity change, negative = inhibition",[1]; at 57.5 µM (top of the series),14.6% (inactive) and -3.22% (inactive)
same,max response,[1]; [15],-7.21% and 17.3% and -40.9%
same,max response,[1]; [16],-2.79% and 29.1% and -42.9%
same,Potency,[2],0.355 µM (active)
same,Potency,[3],3.55 µM (active)
same,outcome,[4],inactive
same,Potency,[6],10 µM (active)
same,Potency,[11],4.47 µM (active)
same,Potency,[12],14.1 µM (active)
same,Potency,[13],inactive
same,Potency,[7],0.891 µM (active)
same,Potency,[8],14.1 µM (active)
same,Potency,[14],inactive
same,Potency,[9],inactive
N=C(N=C(N)N)N1CCOCC1,"activity change, negative = inhibition",[1]; at 25.7 µM (top of the series),-1.12% (inactive)
same,max response,[1]; [15],14.2%
same,max response,[1]; [16],12.8%
